Screening data (PubChem BioAssay)
Vif inh: HIV Vif inhibition | HEK293T cells, Vif self-association by quenched fluorescence, imaging, 24 h | inhibition, % at 7.49 µM | actives 0.35% (n = 340,000); in the data active means inhibition above about 50%, passing the limit was not always enough
SMARCA2 activ: activators of SMARCA2 function | MG213 cells, MMTV-luciferase reporter, dexamethasone, overnight | activation, % at 9.1 µM | actives 1% (n = 370,000) | AID 652017; in the data active means activation above about 7.8%;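 further: 0% = vehicle wells and 100% = reference activator wells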
esBAF inh: inhibitors of esBAF chromatin remodeling in mouse ES cells. Bmi1-luciferase knock-in reporter, 24 h; 100% = twice the neutral-well signal. actives 2% (n = 350,000). reporter increase, % at 12.5 µM. AID 602393; in the data active means activation above about 40%;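 further: 0% = median of the plate's neutral control wells and 100% = double that signal; a rise in the Bmi1 reporter signal indicates esBAF inhibition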
SKN-1 inh: inhibitors of C. elegans SKN-1; C. elegans VP596 Pgst-4::GFP/RFP ratio, acrylamide-induced, 24 h; actives 0.49% (n = 360,000); AID 624304; inhibition, % at 21.8 µM;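 active means interference check ratio from 0.5 to 1.5 plus GFP to RFP signal ratio inhibition reaching or exceeding a fixed threshold, cut at about 30% in these data, passing the limit was not always enough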
NadD block: inhibitors of Staphylococcus aureus NadD. inhibition, % at 20 µM. actives 0.78% (n = 360,000). AID 602399. purified NadD enzyme, colorimetric absorbance read-out; in the data active means inhibition above about 26%
GRIN3A LBD mod: modulates the human NR3A ligand-binding domain; NR3A LBD differential scanning fluorimetry, Tm shift; 0% = protein alone, 100% = glycine-bound protein; Tm shift relative to glycine control, % at 25 µM; actives 2.5% (n = 340,000); AID 1259313;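 active means melting temperature shift of at least 10% of the positive control shift, at one fixed dose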
Numbers without * were called inactive; ? = inconclusive; nt = not tested or not shown; ! = not confirmed by another sample. Most compounds without a hit are left out; they make up all but 5.2% or so of the library.

SMILES | Vif inh | SMARCA2 activ | esBAF inh | SKN-1 inh | NadD block | GRIN3A LBD mod
C[C@@H]1CN([C@@H](C)CO)S(=O)(=O)c2ccc(-c3cccnc3)cc2O[C@@H]1CN(C)C(=O)CN(C)C | nt | nt | -9 | nt | nt | nt
O=C1CC(c2ccccc2)CC(=O)C1Sc1ccc(Cl)cc1 (centres undefined) | 0 | -3 | nt | 16 | 3 | 15*
NS(=O)(=O)c1ccc2c(c1)C1C=CCC1C(C1CC=CCC1)N2 (centres undefined) | 1 | -3 | nt | 5 | 39* | -3
Cc1cc(C(=O)NCC(=O)O)c(C)o1 | 115* | 0 | -10 | -7 | 4 | 0
Brc1ccc(C2=NC(Cc3ccccc3)CO2)cc1 (centres undefined) | -7 | 3 | 68* | 5 | -6 | 3
O=C(Nc1cccc(O)c1)c1cccc(NC(=O)c2cccs2)c1 | -9 | -1 | 30 | 1 | -6 | 28*
S=C(Nc1ccc(Cl)cc1)c1nc2ccccc2s1 | -6 | 2 | 35 | -13 | 2 | -1
CCC(=O)N(C)C[C@@H]1Oc2ncc(Br)cc2C(=O)N([C@H](C)CO)C[C@@H]1C | nt | nt | 1 | nt | nt | nt
COc1cc(OC)c(C#N)c(S(=O)(=O)Cc2ccccc2)c1 | -18 | -4 | 2 | -1 | 2 | 12*
CCCN(C)C[C@@H]1Oc2ncc(-c3ccccc3)cc2C(=O)N([C@H](C)CO)C[C@@H]1C | nt | nt | 2 | nt | nt | nt
COc1cc2nc(CN(CCC(C)C)Cc3nc4cc(OC)c(OC)cc4c(=O)[nH]3)[nH]c(=O)c2cc1OC | -1 | 1 | -1 | 2 | 7 | 11*
CO[C@H]1CN(C)C(=O)c2cc(NS(=O)(=O)c3cccc(F)c3)ccc2OC[C@@H](C)N(Cc2cc(F)ccc2F)C[C@@H]1C | nt | nt | 1 | nt | nt | nt
COc1ccc(C(=O)COC(=O)c2sccc2C)cc1OC | 3 | 2 | 91* | -7 | -8 | 2
COC(=O)C[C@H]1CC[C@H](NS(=O)(=O)c2ccccc2F)[C@H](CO)O1 | nt | nt | 2 | nt | nt | nt
O=C(CCc1ccccc1)Nc1ccccc1 | 55* | 1 | nt | -3 | 4 | -1
CO[C@H]1CC[C@H]2CCN(C)C(=O)[C@H](C)N(C)C(=O)c3cccc(C#N)c3OC[C@H]1O2 | nt | nt | 5 | nt | nt | nt
COc1ccc(C(=O)O/N=C(\N)c2ccccc2)c(OC)c1 | -1 | -2 | nt | 6 | -1 | -9
O=C(CN1CCCCC1)Nc1ccc(Br)cc1[N+](=O)[O-] | 0 | 1 | 49* | 10 | 1 | 1
COc1cccc2c1C(=O)c1c(O)c3c(c(O)c1C2=O)C[C@@](O)(C(C)=O)C[C@@H]3O[C@H]1C[C@H](N)[C@H](O)[C@H](C)O1 | -8 | -15 | -78 | 68 | -8 | -4
O=[N+]([O-])c1ccc2c(c1)-c1ccccc1C2=NO | -16 | -3 | -4 | 10 | -3 | 0
CCCCCCCC#Cc1ccccc1/C=N/S(=O)c1ccc(C)cc1 (centres undefined) | nt | nt | nt | nt | nt | 16*
CN(C)c1ccnc(N(Cc2ccccc2)Cc2ccccc2)c1C#N | 3 | nt | 74* | 3 | -2 | 4
Cc1cc(NC(=O)CCc2ccc(C)o2)no1 | 31 | 1 | -3 | 31* | 4 | 0
CCCn1c(=O)c(C(=O)N/N=C/c2ccc(F)cc2)c(O)c2ccccc21 | 1 | 2 | nt | 5 | 20 | 19*
O=C(CN1C(=O)NC(Cc2ccccc2)C1=O)Nc1ccc(OC(F)(F)F)cc1 (centres undefined) | -2 | -1 | 3 | -11 | -7 | 15*
SMILES | Vif inh | SMARCA2 activ | esBAF inh | SKN-1 inh | NadD block | GRIN3A LBD mod
O=C(C[C@@H]1CC[C@@H](NC(=O)Nc2ccc(C(F)(F)F)cc2)[C@@H](CO)O1)NCc1cccc(F)c1 | nt | nt | 2 | nt | nt | nt
O=C(CC1Sc2ccccc2NC1=O)NNc1ccc(F)cc1 (centres undefined) | 0 | 4 | 2 | 13 | -1 | -2
CC1CCc2nc(NC(=O)c3ccco3)sc2C1 (centres undefined) | -3 | -5 | nt | 18 | -6 | -1
Nc1ccc(NC(=S)Nc2ccccc2)cc1 | 13 | 1 | nt | 7 | -1 | 25*
c1ccc(-c2nc(NCc3cccnc3)c3ccccc3n2)cc1 | -16 | nt | 13 | 22 | 2 | -10
CC(C)NC(=S)NNC(=O)C12CC3CC(CC(C3)C1)C2 | -2 | 0 | -4 | 14 | -6 | 11*
CCCCn1ccnc1C(=O)c1cc(S(=O)(=O)N2CCOCC2)ccc1C | -20 | -5 | 15 | -17 | -7 | 0
C/C(=N\OCc1ccc(C#N)cc1)c1ccccc1 | 3 | 3 | nt | 7 | 2 | -2
CO[C@H]1CN(C)C(=O)c2ccc(NS(=O)(=O)c3ccc(Cl)cc3)cc2OC[C@@H](C)N(C)C[C@H]1C | nt | nt | -6 | nt | nt | nt
Cc1ccccc1N/N=C/c1ccc(C#N)cc1 | 1 | 0 | nt | 3 | 0 | 18*
CC(C)c1cccc(-c2ccc3c(c2)S(=O)(=O)c2cccc(C(=O)O)c2C3=O)c1 | -8 | 1 | 6 | -12 | 1 | 24*
COc1ccc(-c2cc(C(F)(F)F)n3nc(C(=O)NCc4ccco4)c(Cl)c3n2)cc1 | 157* | 0 | -6 | -40 | 6 | -2
C[C@@H]1CN([C@@H](C)CO)C(=O)c2cc(C#Cc3cccnc3)cnc2O[C@@H]1CN(C)C(=O)CN(C)C | nt | nt | -1 | nt | nt | nt
COc1ccccc1NS(=O)(=O)c1cc(NC(=O)c2ccccc2C)ccc1N1CCOCC1 | -9 | 0 | -3 | 2 | 8 | -5
O=C(Nc1ccc2ccccc2n1)c1ccccc1Br | -6 | 1 | 52* | 22 | 0 | 1
CCCn1cnc2cc(NC(=O)c3ccco3)ccc21 | 10 | 2 | -14 | -16 | -2 | 1
Cc1ccc2c(c1)-c1nc3ccccc3cc1C2=NC1CCCCC1 | 7 | 9.5* | nt | 9 | -5 | -6
Cc1csc(N/N=C/c2ccc([N+](=O)[O-])cc2)n1 | 12 | 1 | 53* | 24 | 3 | -1
CC(O)c1cccc(NC(=O)Nc2cccc(NC(=O)Nc3cccc(C(C)O)c3)c2)c1 (centres undefined) | nt | -2 | -3 | -3 | -8 | 27*
CCN=c1scc(-c2ccc3c(c2)NC(=O)CO3)n1N=C1CCCC1 | 54*! | -5 | -2 | 1 | 4 | -2
C[C@H](CO)N1C[C@H](C)[C@H](CN(C)C(=O)Nc2ccc(C(F)(F)F)cc2)Oc2ccc(NS(=O)(=O)c3ccc(Cl)cc3)cc2C1=O | nt | nt | -2 | nt | nt | nt
CN(/N=C/c1ccc2c(c1)OCO2)c1ccccc1 | -1 | 3 | 51* | 21 | 3 | 11*
COc1cc(NC(=O)c2cc3ccccc3o2)ccc1NC(=O)c1ccco1 | ? | -1 | 11 | 10 | -1 | -1
Cc1noc(C)c1COC(=O)c1ccc2c(c1)OCCO2 | -5 | -2 | nt | 1 | -3 | 1
O=C(Nc1nc(-c2ccc(Cl)cc2)cs1)c1cccnc1 | nt | -4 | 5 | 11 | 4 | 4
